Some test systems named below: HCT-15 colon; HT29 colon; SNB-75 CNS; SNB-19 CNS; PC-3 prostate; SK-MEL-5 melanoma; UACC-62 melanoma; LOX IMVI melanoma; SK-MEL-28 melanoma; SK-MEL-2 melanoma; SN12C renal; UO-31 renal; TK-10 renal; ACHN renal; CAKI-1 renal; A498 renal; CCRF-CEM leukemia; MOLT-4 leukemia; EKVX NSCLC; U251 CNS.
Assay in all cases: NCI-60 one-dose screen, 48 h (100 = growth as untreated, 0 = no growth, -100 = all killed)
Holding throughout (settings): 10 µM unless noted

This note sets out measurements from PubChem BioAssay (NCI).

Compounds without any hit were thinned out: in the full panel of roughly 83,000, 20% have a hit.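 In brief: 96-well plates, 48 h treatment, single concentration, percent growth endpoint.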 A number with no mark means an inactive call. Calls of active or inactive are those of the source. The calls were made as follows: active = growth percent below 10; inactive = the rest.

As for `COc1ccc(/C=C2\CCCC3=C2NC(C)=NC3c2ccc(OC)c(OC)c2)cc1OC` (stereo unspecified), the growth in the experiment on HCT-15 colon is -61.7% (active); in the experiment with HT29 colon it was -2.36% (active); with SNB-75 CNS, 35.2%; in the experiment on SNB-19 CNS, 60.4%; in the experiment with PC-3 prostate, 32%; in the experiment on SK-MEL-5 melanoma, 6.23% (active). Besides, the growth is 10.9% with UACC-62 melanoma; -72.7% (active) in the experiment on LOX IMVI melanoma; 23% in the experiment on SK-MEL-28 melanoma; 5.93% (active) with SK-MEL-2 melanoma; 5.95% (active) in the experiment with SN12C renal; 34.3% with UO-31 renal. The growth in the experiment with TK-10 renal was 12.2%; in the experiment with ACHN renal it was 9.82% (active); in the experiment on CAKI-1 renal, 5.12% (active); in the experiment on A498 renal it was 5.88% (active); in the experiment with CCRF-CEM leukemia, -20% (active); in the experiment with MOLT-4 leukemia, -23.2% (active).

For `CCCCNc1nnc(-c2cc(-c3cc4ccccc4o3)nn2-c2ccccc2)o1`, the growth in the experiment with HCT-15 colon was 95.3%; in the experiment on HT29 colon, 93.6%; in the experiment with SNB-75 CNS it was 102%; in the experiment with SNB-19 CNS, 91.2%; in the experiment with PC-3 prostate it was 83.6%; in the experiment on SK-MEL-5 melanoma, 71.9%. The growth was 76.7% in the experiment on UACC-62 melanoma; 82.3% in the experiment with LOX IMVI melanoma; 90.6% with SK-MEL-2 melanoma; 99.4% in the experiment on EKVX NSCLC; 93.6% in the experiment on SN12C renal; 71.3% with UO-31 renal. Besides, the growth was 104% with TK-10 renal; 85.9% in the experiment with ACHN renal; 97.4% in the experiment with CAKI-1 renal; 86.5% with A498 renal; 80% in the experiment on CCRF-CEM leukemia; 68.8% in the experiment on MOLT-4 leukemia.

In the case of `O=C1N=C(c2c(-c3[nH]c(=O)c4ccc(Br)cc4c3O)c(O)c3ccccc3c2O)C(=O)c2cc(Br)ccc21`, the growth in the experiment with HCT-15 colon was -36.3% (active); in the experiment on HT29 colon it was 25.7%; with SNB-75 CNS, -35.8% (active); in the experiment with SNB-19 CNS, 4.13% (active); in the experiment on PC-3 prostate it was -60.5% (active); with SK-MEL-5 melanoma it was -9.06% (active). Moreover, the growth is -48.9% (active) in the experiment with UACC-62 melanoma; -67.5% (active) in the experiment on LOX IMVI melanoma; -14.7% (active) in the experiment on SK-MEL-2 melanoma; -75.4% (active) with SN12C renal; -65% (active) in the experiment with UO-31 renal; -39% (active) with TK-10 renal. Moreover, the growth in the experiment with ACHN renal was -54% (active); with CAKI-1 renal, -72% (active); in the experiment on CCRF-CEM leukemia it was 25.3%; with MOLT-4 leukemia it was 31%.

In the case of `O=C(Nc1ccc(Cl)cc1)c1cc(-c2ccc(F)cc2)c2sc(=O)[nH]c2n1`, the growth with HCT-15 colon was 13.1%; in the experiment on HT29 colon, 16.9%; in the experiment on SNB-75 CNS, -5.08% (active); with SNB-19 CNS, 19.3%; in the experiment with PC-3 prostate it was 10.3%; in the experiment on SK-MEL-5 melanoma it was -86.1% (active). The growth in the experiment on UACC-62 melanoma is 26.9%; in the experiment on LOX IMVI melanoma, 8.5% (active); in the experiment with SK-MEL-28 melanoma, 25.4%; with SK-MEL-2 melanoma, 14.3%; with SN12C renal it was 11.9%; in the experiment on UO-31 renal, 4.68% (active). In addition, the growth was 20.8% in the experiment with TK-10 renal; 2.34% (active) with ACHN renal; -12.7% (active) in the experiment with CAKI-1 renal; 16.8% with CCRF-CEM leukemia; 13.9% with MOLT-4 leukemia.

Turning to `CNC(=O)Cc1nc(-c2cccc(NS(=O)(=O)c3c(F)cccc3F)c2F)c(-c2ccnc(Nc3ccccc3)n2)s1`, the growth in the experiment on HCT-15 colon is 72.1%; in the experiment with SNB-75 CNS, 58.2%; in the experiment with SNB-19 CNS it was 75.4%; with U251 CNS it was 86.6%; in the experiment with PC-3 prostate, 81.8%; with SK-MEL-5 melanoma, 63.2%. The growth was 5.51% (active) in the experiment with UACC-62 melanoma; 9.18% (active) in the experiment with LOX IMVI melanoma; 15.2% in the experiment on SK-MEL-28 melanoma; 55.2% in the experiment on SK-MEL-2 melanoma; 40.5% with SN12C renal; 27.3% in the experiment with UO-31 renal. The growth in the experiment on TK-10 renal was 42.7%; in the experiment on ACHN renal it was 10.7%; in the experiment on CAKI-1 renal, 41.5%; with CCRF-CEM leukemia, 87.6%; with MOLT-4 leukemia it was 68.4%.

With `CN(C)c1nc(N)c(N=O)c(N)n1`, the growth was 111% in the experiment on HCT-15 colon; 98.5% in the experiment on SNB-75 CNS; 112% in the experiment on SNB-19 CNS; 103% in the experiment on U251 CNS; 99.4% in the experiment with PC-3 prostate; 110% in the experiment with SK-MEL-5 melanoma. Also, the growth with UACC-62 melanoma is 103%; in the experiment on LOX IMVI melanoma, 99.1%; in the experiment on SK-MEL-28 melanoma, 114%; in the experiment with SK-MEL-2 melanoma, 104%; in the experiment with EKVX NSCLC, 111%; in the experiment on SN12C renal, 110%. Besides, the growth with UO-31 renal was 101%; in the experiment with TK-10 renal it was 110%; in the experiment with ACHN renal, 109%; in the experiment on CAKI-1 renal, 103%; in the experiment with A498 renal, 76.1%; in the experiment on MOLT-4 leukemia, 105%.

As for `CC[C@H](C)[C@@H]1NC(=O)[C@H]([C@@H](C)O)NC(=O)C(Cc2ccccc2)NC(=O)[C@@H]2CCCN2C(=O)C(C(C)C)NC(=O)C(Cc2ccccc2)NC(=O)CNC(=O)[C@@H]2CCCN2C1=O` (stereo partly specified), the growth was 77.2% in the experiment on HCT-15 colon; 54.3% in the experiment with SNB-75 CNS; 73.6% with SNB-19 CNS; 67% with U251 CNS; -0.594% (active) with PC-3 prostate; 64.8% with SK-MEL-5 melanoma. For the same compound, the growth in the experiment on UACC-62 melanoma is 65.6%; with LOX IMVI melanoma, 88.7%; with SK-MEL-28 melanoma, 76.4%; in the experiment on SK-MEL-2 melanoma, 88.9%; with SN12C renal, 72.5%; with UO-31 renal it was 36.8%. Moreover, the growth in the experiment with TK-10 renal was 116%; in the experiment on ACHN renal, 58.7%; in the experiment on CAKI-1 renal it was 37.6%; in the experiment on A498 renal, 26.1%; in the experiment with CCRF-CEM leukemia, 20%; in the experiment with MOLT-4 leukemia, 7.99% (active).

On to `COc1ccc(OC)c(/C=C2\Oc3cc(OCCN4CCCC4)ccc3C2=O)c1`, for which the growth was 93.7% with HCT-15 colon; 95.7% with SNB-75 CNS; 94.3% in the experiment with SNB-19 CNS; 89.5% in the experiment with U251 CNS; 91.5% with PC-3 prostate; 89.2% with SK-MEL-5 melanoma. For the same compound, the growth was 100% with UACC-62 melanoma; 90.3% in the experiment on LOX IMVI melanoma; 106% in the experiment with SK-MEL-2 melanoma; 95.2% in the experiment with EKVX NSCLC; 92.8% in the experiment with SN12C renal; 74.1% in the experiment on UO-31 renal. In addition, the growth in the experiment on TK-10 renal was 110%; in the experiment on ACHN renal, 92.7%; in the experiment with CAKI-1 renal, 79.7%; with A498 renal, 78.2%.

Consider `CCc1cccc(C)c1NC(=O)c1sc2nc3c(cc2c1N)C(=O)CCC3`, for which the growth in the experiment with HCT-15 colon is 32.8%; in the experiment on SNB-75 CNS, -2.83% (active); with SNB-19 CNS it was 67.9%; in the experiment with U251 CNS, 2.81% (active); with PC-3 prostate, 23.3%; in the experiment with SK-MEL-5 melanoma, 17%. The growth in the experiment with UACC-62 melanoma is 46.5%; in the experiment with LOX IMVI melanoma, 37.9%; in the experiment with SK-MEL-28 melanoma it was 42.9%; with SK-MEL-2 melanoma it was 27.5%; in the experiment with SN12C renal, 51.5%; with UO-31 renal, 50.1%. In addition, the growth in the experiment with TK-10 renal is 51.5%; in the experiment on ACHN renal, 51.9%; in the experiment on CAKI-1 renal, 45.8%; in the experiment on A498 renal, -9.18% (active); in the experiment on CCRF-CEM leukemia it was 9.81% (active); with MOLT-4 leukemia, 18%.
